Assay results published in PubChem BioAssay.
Calls of active or inactive are those of the source.

Legend:
[1] = E. coli DRC41 culture turbidity changes, primary screen, E. coli filamentation inducer project, strain DRC41, OD650, 48 h (AID 1152);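 note: E. coli MC1000 strain DRC41 lacking acrAB efflux pump and sulA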; conditions: E. coli DRC41 (acrAB sulA), higher = more signal, called active from +8 up or from −8 down
[2] = small-molecule binders of probe aLefty1, primary screen, biochemical, small-molecule microarray, 635/667 nm fluorescence (AID 1153); conditions: higher = more signal;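 note: score merges spot fluorescence with signal-to-noise ratio from the scanned slide images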
[3] = PSAC antagonists in infected red cells, primary screen, cell-based, P. falciparum Indochina, OD700, 1 h (AID 1154); conditions: P. falciparum Indochina infected RBC osmotic lysis, higher = more signal, called active from +8 up or from −8 down
[4] = PSAC antagonists in infected red cells, primary screen, cell-based, P. falciparum Indochina, OD700, 2 h (AID 1155);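 note: lysis reports solute entry through the parasite surface anion channel PSAC; channel blockers reduce lysis of infected cells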; conditions: P. falciparum Indochina infected erythrocytes, osmotic lysis OD700; higher = more signal, called active from +8 up or from −8 down
[5] = osmotic lysis modulators in infected erythrocytes, primary screen, PSAC antagonist project, cell-based, P. falciparum Indochina, OD700, 3 h (AID 1156); conditions: higher = more signal, called active from +8 up or from −8 down
[6] = PSAC antagonists in infected red cells, primary screen, cell-based, P. falciparum Indochina, OD700, 18 h (AID 1157); conditions: P. falciparum Indochina infected erythrocytes, osmotic lysis OD700, 18 h; higher = more signal, called active from +8 up or from −8 down
[7] = modulators of S6 phosphorylation in cells, primary screen, cell-based, A549, cytoblot, luminescence, serum-stimulated (AID 1158); conditions: A549 phospho-S6 cytoblot, 5 h, higher = more signal;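 note: serum-stimulated A549 lung adenocarcinoma cells; signal is phosphorylated S6 detected by cytoblot immunostaining with HRP secondary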
[8] = molecular target: NADPH oxidase 2 (Homo sapiens) (UniProt P04839); test: NOX2-dependent H2O2 signal modulators, primary screen, NOX inhibitor project, cell-based, HEK293-NOX2, PMA-stimulated, Amplex Red fluorescence (AID 1159); conditions: 45 min, higher = more signal, called active from +8 up or from −8 down; note: test concentration not given here
Sequence of NADPH oxidase 2 (Homo sapiens) (P04839 whole entry, looked up): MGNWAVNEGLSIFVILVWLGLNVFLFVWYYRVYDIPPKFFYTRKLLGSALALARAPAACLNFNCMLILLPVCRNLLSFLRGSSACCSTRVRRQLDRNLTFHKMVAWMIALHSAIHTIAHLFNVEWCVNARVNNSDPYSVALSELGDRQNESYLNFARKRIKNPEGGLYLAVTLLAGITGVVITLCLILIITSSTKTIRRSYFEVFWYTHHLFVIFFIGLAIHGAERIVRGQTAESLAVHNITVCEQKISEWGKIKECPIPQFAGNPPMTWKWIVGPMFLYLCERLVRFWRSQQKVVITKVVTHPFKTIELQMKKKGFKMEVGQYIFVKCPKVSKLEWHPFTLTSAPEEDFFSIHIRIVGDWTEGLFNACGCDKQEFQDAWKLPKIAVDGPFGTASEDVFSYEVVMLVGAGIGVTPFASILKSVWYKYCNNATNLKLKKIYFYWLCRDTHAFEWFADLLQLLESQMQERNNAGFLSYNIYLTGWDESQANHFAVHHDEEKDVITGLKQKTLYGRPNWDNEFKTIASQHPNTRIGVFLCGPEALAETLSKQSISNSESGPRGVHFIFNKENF

[9] = molecular target: NADPH oxidase 4 (Homo sapiens) (UniProt Q9NPH5); test: NOX4-dependent H2O2 signal modulators, primary screen, NOX inhibitor project, cell-based, HEK293-NOX4, tetracycline-induced, Amplex Red fluorescence (AID 1160); conditions: 45 min, higher = more signal, called active from +8 up or from −8 down
Sequence of NADPH oxidase 4 (Homo sapiens) (Q9NPH5 whole entry, looked up): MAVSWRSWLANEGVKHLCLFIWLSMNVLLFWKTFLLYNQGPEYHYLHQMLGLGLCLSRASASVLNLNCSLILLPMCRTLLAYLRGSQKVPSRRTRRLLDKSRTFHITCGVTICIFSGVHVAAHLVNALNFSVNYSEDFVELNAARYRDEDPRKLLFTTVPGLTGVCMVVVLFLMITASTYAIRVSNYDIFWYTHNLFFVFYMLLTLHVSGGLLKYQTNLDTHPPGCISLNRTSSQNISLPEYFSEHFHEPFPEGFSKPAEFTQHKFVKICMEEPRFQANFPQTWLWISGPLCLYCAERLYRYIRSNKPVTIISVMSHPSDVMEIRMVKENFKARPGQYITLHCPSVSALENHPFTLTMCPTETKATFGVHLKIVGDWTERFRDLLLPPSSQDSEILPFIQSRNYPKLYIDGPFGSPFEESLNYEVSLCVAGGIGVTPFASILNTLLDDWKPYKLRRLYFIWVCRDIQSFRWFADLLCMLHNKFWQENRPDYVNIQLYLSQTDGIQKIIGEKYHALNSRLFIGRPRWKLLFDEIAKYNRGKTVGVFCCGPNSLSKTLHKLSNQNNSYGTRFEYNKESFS

[10] = molecular target: NADPH oxidase 5 (Homo sapiens) (UniProt Q96PH1); test: NOX5-dependent H2O2 signal modulators, primary screen, NOX inhibitor project, cell-based, HEK293-NOX5, Amplex Red fluorescence (AID 1161); conditions: HEK293-NOX5, ionomycin, 45 min, higher = more signal
Sequence of NADPH oxidase 5 (Homo sapiens) (Q96PH1 whole entry, looked up): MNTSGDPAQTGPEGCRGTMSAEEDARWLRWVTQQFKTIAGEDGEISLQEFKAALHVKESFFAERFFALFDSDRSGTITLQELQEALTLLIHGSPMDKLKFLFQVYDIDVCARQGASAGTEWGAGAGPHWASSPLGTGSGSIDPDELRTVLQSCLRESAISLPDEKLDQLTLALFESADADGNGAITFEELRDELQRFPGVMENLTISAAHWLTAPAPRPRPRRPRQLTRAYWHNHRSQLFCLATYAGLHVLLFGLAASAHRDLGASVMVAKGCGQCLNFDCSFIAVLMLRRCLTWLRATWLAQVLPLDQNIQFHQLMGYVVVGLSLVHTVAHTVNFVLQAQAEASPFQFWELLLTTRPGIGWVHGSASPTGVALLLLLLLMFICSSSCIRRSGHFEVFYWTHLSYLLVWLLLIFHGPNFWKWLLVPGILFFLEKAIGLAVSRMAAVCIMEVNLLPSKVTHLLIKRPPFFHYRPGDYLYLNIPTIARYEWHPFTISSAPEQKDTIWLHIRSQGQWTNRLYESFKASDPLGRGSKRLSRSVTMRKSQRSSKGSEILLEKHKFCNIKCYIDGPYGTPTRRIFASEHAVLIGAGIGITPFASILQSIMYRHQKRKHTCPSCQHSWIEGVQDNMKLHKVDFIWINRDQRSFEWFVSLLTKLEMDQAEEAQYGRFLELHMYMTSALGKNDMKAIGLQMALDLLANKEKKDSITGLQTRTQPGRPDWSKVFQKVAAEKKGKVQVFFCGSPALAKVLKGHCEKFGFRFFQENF

[11] = A549 cell viability effects, profiling panel, calcein-AM fluorescence, 48 h, basal (AID 1162); conditions: higher = more signal; note: test concentration not given here
[12] = adipocyte viability effects, profiling panel, cell-based, 3T3-L1 adipocytes, calcein-AM fluorescence, 48 h, basal (AID 1163); conditions: 3T3-L1 adipocytes viability, higher = more signal; note: test concentration not given here
[13] = HepG2 cell viability effects, profiling panel, calcein-AM fluorescence, 48 h, basal (AID 1164); conditions: higher = more signal; note: test concentration not given here
[14] = MM1S cell viability effects, profiling panel, calcein-AM fluorescence, 48 h, basal (AID 1165); conditions: higher = more signal;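 note: viability of MM1S multiple myeloma cells under basal unstimulated conditions; test concentration not given here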
[15] = basal RPMI8226 viability, no added stimulus, profiling panel, cell-based, calcein-AM fluorescence, 48 h, PK04 Diversity Set (AID 1166); conditions: RPMI8226 myeloma viability, higher = more signal;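 note: cells grown under basal conditions without added stimulus; test concentration not given here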
[16] = basal HepG2 mitochondrial membrane potential changes, profiling panel, cell-based, JC-1 fluorescence, 24 h, 100 nL compound (AID 1167); conditions: higher = more signal; note: test concentration not given here
[17] = basal 3T3-L1 adipocyte mitochondrial potential changes, profiling panel, cell-based, JC-1 fluorescence, 3T3-L1 adipocytes, 24 h, 100 nL compound (AID 1168); conditions: JC-1 mitochondrial fluorescence, higher = more signal, called active from +8 up or from −8 down; note: test concentration not given here
[18] = basal RPMI8226 mitochondrial membrane potential changes, profiling panel, cell-based, JC-1 fluorescence, 24 h, 100 nL compound (AID 1169); conditions: RPMI8226 myeloma, JC-1 mitochondrial potential fluorescence, higher = more signal; note: test concentration not given here
[19] = basal MM1S mitochondrial membrane potential changes, profiling panel, cell-based, JC-1 fluorescence, 24 h, 100 nL compound (AID 1170); conditions: higher = more signal; note: test concentration not given here
[20] = A549 lung cancer cell viability effects, profiling panel, resazurin fluorescence, 24 h, PK04 Diversity Set (AID 1171); conditions: higher = more signal, called active from +8 up or from −8 down; note: test concentration not given here

Row | Structure (SMILES) | z-score [1] | composite z-score [2] | z-score [3] | z-score [4] | z-score [5] | z-score [6] | z-score [7] | z-score [8] | z-score [9] | z-score [10] | z-score [11] | z-score [12] | z-score [13] | z-score [14] | z-score [15] | z-score [16] | z-score [17] | z-score [18] | z-score [19] | z-score [20]
1 | COc1cc2c(cc1O)C(C1CC1)N(Cc1ccc([N+](=O)[O-])o1)CC2 (stereo not given) | -1.03 (inactive) | 0.0446 | 23.7 (active) | 6.01 (inactive) | 0.359 (inactive) | 0.892 (inactive) | 0.106 | -4.17 (inactive) | -2.46 (inactive) | -3.45 | -0.37 | 0.393 | -0.181 | -0.201 | 0.741 | -1.57 | -0.0836 (inactive) | -0.748 | 0.0309 | 0.533 (inactive)
2 | C=C(CC1([C@@H](NP(=O)(c2ccccc2)c2ccccc2)[C@H]2C[C@@H]2CCN(C(=O)OCC)S(=O)(=O)c2ccc(C)cc2)CC1)c1ccccc1 | -1.42 (inactive) | 0.723 | 2.02 (inactive) | 0.939 (inactive) | 2.36 (inactive) | 1.28 (inactive) | 0.603 | 0.464 (inactive) | -1.66 (inactive) | -3.34 | -2.02 | 1.2 | -1.12 | -0.798 | -3.89 | 4.8 | -1.47 (inactive) | -0.699 | -1.09 | 0.789 (inactive)
3 | O=C1O[C@H](c2ccccc2)[C@H](c2ccccc2)N2[C@H]1[C@@H](C(=O)N1CCN(c3ncccn3)CC1)[C@]1(C(=O)Nc3ccccc31)[C@H]2c1ccc(O)cc1 | 0.649 (inactive) | 0.0262 | 1.24 (inactive) | 1.01 (inactive) | -0.236 (inactive) | 1.01 (inactive) | 0.0782 | 0.898 (inactive) | -1.54 (inactive) | 1.65 | 0.947 | 1.36 | 0.406 | -1.28 | -4 | -1.26 | 1.04 (inactive) | -1.06 | 0.183 | 0.371 (inactive)
4 | C=CC[C@]1(C(=O)OC)N=C(c2ccc(OCCCO)cc2)O[C@H]1c1ccccc1N=[N+]=[N-] | -0.908 (inactive) | 1.06 | 30.3 (active) | 26.5 (active) | 5.34 (inactive) | 4.92 (inactive) | 0.26 | -1.89 (inactive) | 0.988 (inactive) | -0.21 | -1.22 | 0.617 | -0.491 | -0.54 | -2.37 | 0.54 | 0.147 (inactive) | -1.13 | 0.676 | -1.6 (inactive)
5 | CC[C@H](C)C(=O)O[C@H]1CC[C@]2(C)C3=C(CCC2C1(C)C)[C@]1(C)CC[C@H]([C@H](C)CCCC(C)C)[C@@]1(C)CC3 (stereo not given in full) | 2.16 (inactive) | -0.142 | -0.223 (inactive) | -0.121 (inactive) | -0.589 (inactive) | -0.136 (inactive) | 0.231 | -0.371 (inactive) | -0.0141 (inactive) | -0.162 | 1.18 | 0.265 | 0.469 | 0.223 | -1.06 | 2.01 | -0.959 (inactive) | -0.509 | 0.628 | 0.809 (inactive)
6 | NCCCC[C@@H]1NC(=O)[C@H]2C[C@@H](C(=O)O)[C@@H](c3cccc(OCCO)c3)N2C1=O | -1.23 (inactive) | 0.951 | -1.87 (inactive) | -0.195 (inactive) | 0.452 (inactive) | 0.253 (inactive) | -0.993 | 2.14 (inactive) | 0.834 (inactive) | 0.415 | -0.917 | -0.61 | 0.274 | -1.81 | 0.0324 | -2.23 | 0.0425 (inactive) | -0.392 | -0.658 | 0.506 (inactive)
7 | CCCCC=C[C@@H](NC(=O)c1ccc(C(F)(F)F)cc1)c1ccccc1 | -1.96 (inactive) | -0.112 | 5.47 (inactive) | 0.895 (inactive) | -0.427 (inactive) | 0.373 (inactive) | -0.0311 | -1.51 (inactive) | -1.37 (inactive) | 1.1 | -1.13 | -1.28 | -0.63 | -0.978 | -2.53 | -1.65 | -1.12 (inactive) | -0.169 | -1.27 | 2.14 (inactive)
8 | CCCCC(=C=CC[C@H](O)c1ccc(OCCO)cc1)C[C@H](O)c1ccccn1 | 0.558 (inactive) | -0.0536 | 15.4 (active) | 2.3 (inactive) | 1.11 (inactive) | 1.07 (inactive) | 0.433 | 1.26 (inactive) | 0.364 (inactive) | -1.34 | 1.47 | -0.398 | 0.701 | -0.556 | -0.585 | -0.0776 | -0.794 (inactive) | -0.485 | -0.603 | 1.07 (inactive)
9 | CC(C)C(=C=CC[C@@H](O)c1cccc(OCCO)c1)CCO | 0.838 (inactive) | 0.0919 | 2.96 (inactive) | 0.108 (inactive) | 0.607 (inactive) | 0.233 (inactive) | 0.617 | -0.841 (inactive) | -0.471 (inactive) | -1.26 | 0.418 | 0.114 | 0.785 | 0.753 | -0.25 | 0.436 | 0.258 (inactive) | 0.314 | -1.18 | 0.625 (inactive)
